Results as given in the supplement of paper PMC9262897, “Low-cost anti-mycobacterial drug discovery using engineered E. coli” (Nature Communications, 2022).
Counter-ions that a name gives are not always drawn. ± gives the standard deviation of the averaged measurements.

Legend:
Experiment in all cases: growth (OD600 after 10 h); higher = more growth (less inhibition)
[1] = tested on: E. coli TESEC Alr+ wild-type control; details: compound 0.1 mM; raw OD600 reference: median of DMSO wells 0.241, cell-free background 0.041
Experimental: (§1)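 TESEC Mtb Alr E. coli, or the Alr+ wild-type control, in 384-well plates with Prestwick library compounds at 0.1 mM and 1% DMSO, across arabinose induction levels of 1E3 to 1E7 nM. Growth is read as OD600 after 10 h at 37 °C in triplicate biological replicates.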

E. coli TESEC Mtb Alr [2] = details: compound 0.1 mM
Experimental: as §1

E. coli TESEC Mtb Asd = details: compound 0.1 mM
Experimental: (§2)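 TESEC E. coli strains in which the native enzyme is deleted and replaced by arabinose-inducible Mtb Asd, DapB, CysH or TrpD, each grown in its selective medium. Strains were screened against the Prestwick library at 0.1 mM and 1% DMSO in 384-well format at low and high arabinose induction. Growth is read as OD600 after 10 h in triplicate.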

E. coli TESEC Mtb DapB = details: compound 0.1 mM
Experimental: as §2

[3] = tested on: E. coli TESEC Alr+ wild-type control; details: compound 0.1 mM; raw OD600 reference: median of DMSO wells 0.49, cell-free background 0.052
Experimental: (§3)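 TESEC Mtb Alr E. coli (ΔaraC ΔtolC ΔentC Δalr ΔdadX, arabinose-inducible Mtb Alr) or the Alr+ wild-type control strain, grown in defined M9-fructose medium without D-alanine in 96-well plates with Prestwick library compounds at 0.1 mM and 1% DMSO. Low Alr induction is 0.1 µM arabinose and high induction is 10 mM arabinose.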

E. coli TESEC Mtb Alr [4] = details: compound 0.1 mM; remark: listed apart in the source
Experimental: as §3

[5] = arabinose 1000 nM, raw OD600 reference: median of DMSO wells 0.294, cell-free background 0.041
[6] = arabinose 10000 nM, raw OD600 reference: median of DMSO wells 0.264, cell-free background 0.041
[7] = arabinose 100000 nM, raw OD600 reference: median of DMSO wells 0.201, cell-free background 0.041
[8] = arabinose 1000000 nM, raw OD600 reference: median of DMSO wells 0.193, cell-free background 0.041
[9] = arabinose 10000000 nM, raw OD600 reference: median of DMSO wells 0.146, cell-free background 0.041
[10] = arabinose induction (level): High, raw OD600 reference: median of DMSO wells 0.331, cell-free background 0.041
[11] = arabinose induction (level): Low, raw OD600 reference: median of DMSO wells 0.417, cell-free background 0.041
[12] = arabinose induction (level): High, raw OD600 reference: median of DMSO wells […], cell-free background 0.041
[13] = arabinose induction (level): Low, raw OD600 reference: median of DMSO wells 0.227, cell-free background 0.041
[14] = arabinose 100 nM, raw OD600 reference: median of DMSO wells 0.413, cell-free background 0.052
[15] = arabinose 10000000 nM, raw OD600 reference: median of DMSO wells […], cell-free background 0.052

Compound | growth [1] | growth (E. coli TESEC Mtb Alr [2]; [5]) | growth (E. coli TESEC Mtb Alr [2]; [6]) | growth (E. coli TESEC Mtb Alr [2]; [7]) | growth (E. coli TESEC Mtb Alr [2]; [8]) | growth (E. coli TESEC Mtb Alr [2]; [9]) | growth (E. coli TESEC Mtb Asd; [10]) | growth (E. coli TESEC Mtb Asd; [11]) | growth (E. coli TESEC Mtb DapB; [12]) | growth (E. coli TESEC Mtb DapB; [13]) | growth [3] | growth (E. coli TESEC Mtb Alr [4]; [14]) | growth (E. coli TESEC Mtb Alr [4]; [15])
Cc1c(C)c2c(c(C)c1O)CCC(C)(COc1ccc(CC3SC(=O)NC3=O)cc1)O2 (configuration not stated) [Troglitazone] | 0.0771 ± 0.022 | 0.108 ± 0.06 | 0.0436 ± 0.0028 | 0.16 ± 0.011 | 0.0474 ± 0.003 | 0.104 ± 0.016 | 0.0511 ± 0.00036 | 0.0536 ± 0.0033 | 0.08 ± 0.0038 | 0.126 ± 0.04 | 0.445 ± 0.029 | 0.0885 ± 0.025 | 0.0573 ± 0.00085
CCn1cc(C(=O)O)c(=O)c2ccc(C)nc21 [Nalidixic acid sodium salt] | 0.04987 ± 0.00029 | 0.0467 ± 0.0009 | 0.0394 ± 0.00056 | 0.0502 ± 0.0012 | 0.0413 ± 0.0013 | 0.05153 ± 0.00015 | 0.09847 ± 0.00049 | 0.0829 ± 0.0083 | 0.0992 ± 0.0072 | 0.0689 ± 0.0001 | 0.0678 ± 0.0015 | 0.0753 ± 0.014 | 0.0595 ± 0.0029
CCN(CC)C(=S)SSC(=S)N(CC)CC [Disulfiram] | 0.278 ± 0.0078 | 0.197 ± 0.027 | 0.115 ± 0.0063 | 0.161 ± 0.014 | 0.0709 ± 0.0023 | 0.06003 ± 0.00047 | 0.192 ± 0.028 | 0.33 ± 0.034 | 0.161 ± 0.013 | 0.211 ± 0.01 | 0.443 ± 0.066 | 0.23 ± 0.093 | 0.146 ± 0.008
NCCC[C@H](N)CC(=O)N[C@H]1CNC(=O)[C@H]([C@H]2C[C@H](O)NC(N)=N2)NC(=O)/C(=C/NC(N)=O)NC(=O)[C@H](CO)NC(=O)[C@H](CO)NC1=O [Viomycin sulfate] | 0.178 ± 0.011 | 0.251 ± 0.012 | 0.1314 ± 0.0004 | 0.138 ± 0.0014 | 0.112 ± 0.0031 | 0.143 ± 0.0015 | 0.281 ± 0.032 | 0.268 ± 0.016 | 0.169 ± 0.0056 | 0.226 ± 0.031 | 0.193 ± 0.13 | 0.226 ± 0.14 | 0.0681 ± 0.0071
COc1ccc2c(c1)C(=O)N(CCc1ccc(S(=O)(=O)NC(=O)NC3CCCCC3)cc1)C(=O)C2(C)C [Gliquidone] | 0.06 ± 0.018 | 0.0483 ± 0.0024 | 0.04083 ± 0.00021 | 0.0728 ± 0.0039 | 0.0491 ± 0.00068 | 0.119 ± 0.0032 | 0.126 ± 0.027 | 0.0965 ± 0.065 | 0.157 ± 0.015 | 0.173 ± 0.0091 | 0.0675 ± 0.001 | 0.108 ± 0.046 | 0.116 ± 0.0081
Nc1c(Br)cc(Br)cc1CN[C@H]1CC[C@H](O)CC1 [Ambroxol hydrochloride] | 0.202 ± 0.0077 | 0.256 ± 0.014 | 0.283 ± 0.0086 | 0.18 ± 0.031 | 0.1617 ± 0.0016 | 0.149 ± 0.0085 | 0.168 ± 0.021 | 0.318 ± 0.06 | 0.204 ± 0.015 | 0.221 ± 0.029 | 0.626 ± 0.055 | 0.406 ± 0.0096 | 0.312 ± 0.015
CN1Cc2c(N)cccc2C(c2ccccc2)C1 (configuration not stated) [Nomifensine maleate] | 0.225 ± 0.0061 | 0.273 ± 0.0089 | 0.249 ± 0.0043 | 0.19 ± 0.036 | 0.1674 ± 0.0015 | 0.141 ± 0.0063 | 0.243 ± 0.026 | 0.357 ± 0.038 | 0.175 ± 0.013 | 0.181 ± 0.025 | 0.498 ± 0.078 | 0.4122 ± 0.0024 | 0.348 ± 0.019
CC1(C)NC(=O)N(c2ccc([N+](=O)[O-])c(C(F)(F)F)c2)C1=O [Nilutamide] | 0.216 ± 0.017 | 0.273 ± 0.0069 | 0.256 ± 0.003 | 0.189 ± 0.012 | 0.153 ± 0.0033 | 0.142 ± 0.0062 | 0.281 ± 0.1 | 0.399 ± 0.042 | 0.194 ± 0.012 | 0.252 ± 0.0066 | 0.552 ± 0.064 | 0.396 ± 0.013 | 0.295 ± 0.017
Cc1nccn1CC1CCc2c(c3ccccc3n2C)C1=O (configuration not stated) [Ondansetron Hydrochloride] | 0.195 ± 0.004 | 0.272 ± 0.0034 | 0.252 ± 0.0038 | 0.246 ± 0.0034 | 0.304 ± 0.014 | 0.146 ± 0.0028 | 0.432 ± 0.06 | 0.191 ± 0.011 | 0.229 ± 0.013 | 0.183 ± 0.004 | 0.526 ± 0.11 | 0.365 ± 0.013 | 0.384 ± 0.0066
CCSc1ccc2c(c1)N(CCCN1CCN(C)CC1)c1ccccc1S2 [Thiethylperazine dimalate] | 0.0403 ± 0.00055 | 0.0413 ± 0.0013 | 0.0405 ± 0.0005 | 0.0425 ± 0.002 | 0.03993 ± 0.00021 | 0.0411 ± 0.00055 | 0.0483 ± 0.0004 | 0.0464 ± 0.0011 | 0.0474 ± 0.0002 | 0.04737 ± 0.00025 | 0.0499 ± 0.0032 | 0.0513 ± 0.00084 | 0.0544 ± 0.0021
COCC1=C(C(=O)OC(C)OC(=O)OC(C)C)N2C(=O)[C@@H](NC(=O)/C(=N\OC)c3csc(N)n3)[C@H]2SC1 (some centres not stated) [Cefpodoxime proxetil] | 0.2132 ± 0.002 | 0.116 ± 0.0091 | 0.0588 ± 0.0019 | 0.22 ± 0.011 | 0.166 ± 0.008 | 0.165 ± 0.0036 | 0.215 ± 0.051 | 0.179 ± 0.034 | 0.202 ± 0.05 | 0.285 ± 0.049 | 0.425 ± 0.044 | 0.0545 ± 0.0063 | 0.278 ± 0.016
CC(C)Oc1ccc2c(=O)c(-c3ccccc3)coc2c1 [Ipriflavone] | 0.196 ± 0.0047 | 0.25 ± 0.018 | 0.231 ± 0.0093 | 0.186 ± 0.015 | 0.117 ± 0.02 | 0.138 ± 0.0016 | 0.345 ± 0.098 | 0.4 ± 0.021 | 0.191 ± 0.018 | 0.211 ± 0.039 | 0.464 ± 0.025 | 0.402 ± 0.014 | 0.285 ± 0.012
CN[C@H](CC(C)C)C(=O)N[C@H]1C(=O)N[C@@H](CC(N)=O)C(=O)N[C@H]2C(=O)N[C@H]3C(=O)N[C@H](C(=O)N[C@H](C(=O)O)c4cc(O)cc(O)c4-c4cc3ccc4O)[C@H](O)c3ccc(c(Cl)c3)Oc3cc2cc(c3O[C@@H]2O[C@H](CO)[C@@H](O)[C@H](O)[C@H]2O[C@H]2C[C@](C)(N)[C@H](O)[C@H](C)O2)Oc2ccc(cc2Cl)[C@H]1O [Vancomycin hydrochloride] | 0.0502 ± 0.0016 | 0.084 ± 0.073 | 0.03873 ± 0.00032 | 0.0413 ± 0.0026 | 0.0388 ± 0.00044 | 0.0471 ± 0.0044 | 0.0662 ± 0.0062 | 0.0563 ± 0.011 | 0.0659 ± 0.0035 | 0.0604 ± 0.0036 | 0.0581 ± 0.0048 | 0.217 ± 0.15 | 0.0507 ± 0.00062
NC(=O)N1c2ccccc2CC(=O)c2ccccc21 [Oxcarbazepine] | 0.236 ± 0.0086 | 0.269 ± 0.015 | 0.256 ± 0.0035 | 0.211 ± 0.03 | 0.171 ± 0.0024 | 0.146 ± 0.0084 | 0.225 ± 0.042 | 0.322 ± 0.043 | 0.189 ± 0.0098 | 0.201 ± 0.019 | 0.601 ± 0.13 | 0.403 ± 0.0086 | 0.321 ± 0.0074
